# Screens (PubChem)
# Only some compounds are listed: those with a hit (about 3.5% of all), similar ones and a draw of the others.
# FBW7 act: human FBW7 E3 ligase activation, primary screen; Q969H0; AlphaScreen FBW7–phospho-cyclin E peptide binding, activator screen; normalized activity (activation), % at 26.1 µM; actives 0.13% (n = 650,000); in the data active = normalized activity above about 1.9%;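 also: purified mutant Fbw7 with reduced substrate affinity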
# GPR151 ag: human GPR151 activation; Q8TDV0; PathHunter beta-arrestin GPR151 cells, luminescence; activation, % at 11.2 µM; actives 1% (n = 650,000); AID 1508602; in the data active = activation above about 4.9%;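 also: 0% = median of compound wells and 100% = cells with positive control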
# MITF inh: blocks human microphthalmia-associated transcription factor. O75030. AlphaScreen MITF homodimerization, bead proximity signal. inhibition, % at 2.6 µM. actives 0.91% (n = 650,000). AID 1259374; in the data active = inhibition above about 50%;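 also: 0% = vehicle wells with protein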
# TEAD-YAP block: TEAD-YAP interaction inhibition; HEK-TIYL cells, TEAD-Gal4/YAP UAS-luciferase luminescence; inhibition, % at 9.12 µM; actives 1.4% (n = 640,000); AID 1259422; in the data active = inhibition above about 32%;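 also: 0% = median of test compound wells and 100% = reference inhibitor wells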
# GPR151 confirm: confirmation of human GPR151 activators | activation, % at 11.2 µM | shares compounds with GPR151 ag | GPR151 PathHunter beta-arrestin cells, luminescence, 90 min; % of EA-reagent control over plate median | 6,700 tested, under 10 active | AID 1508609;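 active = mean percent activation across replicates above the confirmation screen cutoff of 4.91%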
# GPR119 counter: counter-screen for GPR151 activators: effect on human GPR119 | shares compounds with GPR151 ag | GPR119 PathHunter beta-arrestin cells, luminescence, 90 min; 0 = compound-well median, 100 = enzyme-acceptor control | activation, % at 11.2 µM | actives 0.3% (n = 6,700);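 active = mean percent activation in the counterscreen above 29.09%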;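 also: counterscreen on off-target GPR119 to flag nonselective hits from the GPR151 activator screen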
# Target sequence (Q8TDV5 whole entry, looked up): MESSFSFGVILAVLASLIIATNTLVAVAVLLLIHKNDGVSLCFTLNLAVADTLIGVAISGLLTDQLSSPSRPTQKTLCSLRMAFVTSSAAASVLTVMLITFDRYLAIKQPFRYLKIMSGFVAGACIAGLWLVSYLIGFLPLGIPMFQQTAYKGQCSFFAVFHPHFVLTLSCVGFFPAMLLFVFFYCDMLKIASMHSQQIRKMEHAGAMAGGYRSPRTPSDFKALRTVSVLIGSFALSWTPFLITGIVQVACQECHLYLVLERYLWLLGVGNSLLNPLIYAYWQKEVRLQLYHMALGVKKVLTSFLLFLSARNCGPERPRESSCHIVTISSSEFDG
# * hit, by the source's call; . = not tested or not shown; ! = a repeat was not active.
SMILES,FBW7 act,GPR151 ag,MITF inh,TEAD-YAP block,GPR151 confirm,GPR119 counter
CC(=O)Nc1cccc(N=Cc2cc([N+](=O)[O-])cc(C)c2O)c1,0,7.4*,4,-26,-1,3
Cc1ccccc1CN1CCN(C(=O)c2ccccc2)CC1,0,-1,37,2,.,.
Cc1cccc2c1NC(=O)/C2=C\C(=O)c1cccs1,0,6.6*,-1,7,0,1
CC1CCCN(S(=O)(=O)c2cccs2)C1 (stereo unspecified),0,10*,2,2,0,8
Cc1ccc(C(=O)Nc2ccc(Cc3ccncc3)cc2)cc1,0,-1,-7,10,.,.
CCOC(=O)C1=C(C)N=c2s/c(=C/c3ccc(-c4ccc(Br)cc4)o3)c(=O)n2C1c1ccc(N(C)C)cc1 (stereo unspecified),0,5.5*,-8,6,0,-3
O=C(/C=C\c1ccc([N+](=O)[O-])cc1)Nc1nnc(-c2cccs2)o1,0,6.7*,-5,-5,-1,1
CSc1cccc(NS(=O)(=O)c2ccc3c(c2)OCCN3C)c1,0,5.0*,1,19,0,6
COc1ccc(CN2CCN(C(=O)c3cccc(OC)c3)CC2)cc1,0,1,27,6,.,.
CC1CCc2c(sc3c2C(=O)NC(c2ccc(C#N)cc2)N3)C1 (stereo unspecified),0,2,8,6,.,.
Cn1cc(CN2CCOCC2)c(-c2ccc3c(c2)OCCO3)n1,0,9.2*,-1,11,0,3
Brc1ccc2nc(-c3c[nH]c4ccccc34)cn2c1,0,7.1*,2,-29,0,-8
COCC#Cc1ccc([C@H]2[C@H](C)CC[C@H]3C(=O)N4[C@@H](CC[C@@H](C)[C@@H]4c4ccc(C#CCOC)cc4)C(=O)N32)cc1,0,-3,14,.,.,.
CNc1oc(-c2cccs2)nc1S(=O)(=O)c1ccccc1,0,5.1*,-4,1,0,11
COc1ccc(NC(=O)CNS(=O)(=O)c2cccc3nonc23)cc1Cl,0,0,6,6,.,.
COc1cc(OC)c(S(=O)(=O)N2CCCc3ccccc32)cc1NC(C)=O,0,6.1*,11,-3,0,2
CC(Oc1c(Cl)cccc1Cl)C1=NCCN1 (stereo unspecified),1,4.9*!,-1,7,0,2
O=[N+]([O-])c1ccc(O)cc1CN1CCN(C/C=C/c2ccccc2)CC1,0,1,1,5,.,.
CCOC(=O)c1c(NC(=O)C2CC2c2ccccc2)sc(C)c1C (stereo unspecified),0,1,-11,-6,.,.
CCC(=O)Nc1cc(C)c(NC(=O)c2ccc(OC)cc2)cn1,0,0,13,5,.,.
CCc1ccc2c(c1)/C(=C/C(=O)c1cccs1)C(=O)N2,0,17*,-26,0,1,-3
COc1ccc(C)cc1NS(=O)(=O)c1ccc(SC)cc1,0,0,23,8,.,.
COc1cc2c(cc1OC)C(C)N(C(=O)Cc1ccccc1)CC2 (stereo unspecified),0,1,10,3,.,.
Cc1cc(C)c(S(=O)(=O)N2CCN(C(=O)Cc3ccccc3)CC2)c(C)c1,0,0,-2,-1,.,.
C=CCNC(=O)c1noc2c1CC(C(C)(C)C)CC2 (stereo unspecified),0,0,10,-3,.,.
SMILES,FBW7 act,GPR151 ag,MITF inh,TEAD-YAP block,GPR151 confirm,GPR119 counter
CCOC(=O)Cn1c(=NC(=O)c2cc(=O)c3ccccc3o2)sc2cc(F)ccc21,0,5.1*,-3,1,0,3
Cc1cc(C)c2c(N)c(C(=O)Nc3ccc(F)c(Cl)c3)sc2n1,0,1,4,-61,.,.
CCOC(=O)C1CCCN(C(=O)/C(C)=C\c2ccccc2)C1 (stereo unspecified),0,5.3*,2,-1,0,-7
Oc1ccc(-c2nc(-c3cccc(C(F)(F)F)c3)c(-c3ccccc3)[nH]2)cc1,0,5.8*,7,12,0,-4
O=C1C(=O)N(c2nc3ccccc3s2)C(c2ccccc2)/C1=C(\O)c1ccccc1 (stereo unspecified),0,4.9*,9,12,1,15
N/C(=N\OC(=O)c1ccc(Cl)cc1Cl)c1ccc([N+](=O)[O-])cc1,0,0,15,-26,.,.
COc1ccc(/C=C(\C#N)c2nc3ccccc3[nH]2)cc1O,0,4.9*,2,-62,0,1
COc1ccccc1NC(=O)c1c(C)nc2sc(C(N)=O)c(N)c2c1-c1ccc(C)s1,-1,-1,-6,-14,.,.
COc1ccc(-n2nc(C(=O)NCC(=O)NCCc3ccc(OC)c(OC)c3)c3ccccc3c2=O)cc1,1,0,2,17,.,.
COC(=O)c1c(N)sc(C)c1-c1cccc(Cl)c1,0,6.0*,-5,1,1,18
C=CCn1c(=O)c2c(nc3n2CCCN3c2ccc(CC)cc2)n(C)c1=O,0,7.4*,3,16,0,-4
CCOc1ccc(/C=N\NC(=O)c2ccc([N+](=O)[O-])cc2)c(O)c1,0,0,7,2,.,.
COc1ccc(NC(=O)CSc2nc3n[nH]c(C)c3c(=N)n2-c2ccc(Cl)c(C)c2)c(OC)c1,0,1,-4,4,.,.
Cc1[nH]n(-c2ccccc2)c(=O)c1C(c1cccc(Br)c1)c1c(C)[nH]n(-c2ccccc2)c1=O,-1,-1,0,1,.,.
Cc1ccc(C(=O)Nc2ccc(O)cc2C(=O)O)cc1,0,-6,22,12,.,.
CC(C)n1c(Nc2ccccc2)nc2c(NCCc3ccc(O)cc3)ncnc21,0,6.1*,-1,30,-1,-11
CCn1ccnc1CN1CCN(Cc2ccc(F)cc2)C(CCO)C1 (stereo unspecified),0,13*,-1,-5,1,-1
Cc1cc(NS(=O)(=O)c2ccc(NC(=O)COc3cccc(Br)c3)cc2)nc(C)n1,0,-1,-13,-10,.,.
CCOC(=O)c1ccc(N=Cc2c(O)n(-c3cccc(OC)c3)c(=O)[nH]c2=O)cc1,0,1,-2,-4,.,.
Cc1cccc(NS(=O)(=O)c2cc(C(=O)N3CCCCC3)ccc2Cl)c1,0,1,-1,-5,.,.
O=C(Nc1ccc(I)cc1)Nc1ccc2c(c1)OCO2,0,5.8*,-1,-30,-1,-12
CC(=O)N(C)c1ccc(NC(=O)COc2cc(C)cc(C)c2)cc1,0,4.9*,-4,-2,-1,-10
CCOc1ccc(C2CC(=O)c3c([nH]c(C(=O)OC)c3C)C2)cc1OC (stereo unspecified),0,0,13,-12,.,.
O=C1c2ccccc2C(=O)C1(Nc1ccc(Br)cc1)c1ccccc1,0,6.9*,-5,16,0,-3
